From the supplement of paper PMC8728848 come the findings set out here.

The sample as a whole holds a higher share of the strongest signals than the screen did.

Holding throughout (test): glycan array binding signal (z-score within array); higher = stronger binding
What all share (conditions): glycan notation: IUPAC condensed, linker removed

The target in one assay is Fuc(a1-2)[Gal(a1-3)]Gal. Summed up: (§1)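 Negative Z-scores can be read as non-binding. The Z-score is calculated within each array and then averaged across arrays of one protein sequence at different concentrations or buffers and across linkers. Arrays, 3228 in all, were curated from the Consortium for Functional Glycomics database and kept only where the protein sequence was available.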

Assay [1] addresses Fuc(a1-2)[Gal(a1-4)]Gal(b1-4)GlcNAc. Summed up:
as §1

Assay [2] concerns the target Fuc(a1-2)[GalNAc(a1-3)]Gal(b1-3)GlcNAc. An outline of the steps:
as §1

For assay [3], the target named is Fuc(a1-3)[Gal(b1-4)]GlcNAc(b1-4)Gal(b1-4)[Fuc(a1-3)]GlcNAc(b1-4)Gal(b1-4)[Fuc(a1-3)]GlcNAc. Summed up: as §1
The next assay concerns the target Gal(a1-3)Gal(b1-4)Glc. An outline of the steps: as §1
In another assay the target is Gal(a1-4)Gal(b1-4)GlcNAc. An outline of the steps:
as §1

The target in assay [4] is Gal(b1-3)[Fuc(a1-4)]GlcNAc. An outline of the steps: as §1
The target in assay [5] is Gal(b1-3)[GlcNAc(b1-6)]GalNAc. Summed up:
as §1

The next assay addresses GalNAc(b1-3)GalNAc. An outline of the steps:
as §1

The target in another assay is GalNAc(b1-4)GlcNAc. An outline of the steps: as §1
For another assay, the target named is GlcNAc(b1-3)Gal. Summed up: as §1
The target of a further assay is GlcNAc(b1-3)GalNAc. An outline of the steps: as §1
The target of assay [6] is GlcNAc(b1-3)[GlcNAc(b1-6)]Gal(b1-4)GlcNAc. An outline of the steps: as §1
Another assay addresses Neu5Ac(a2-3)Gal(b1-4)Glc. An outline of the steps:
as §1

In assay [7] the target is Neu5Ac(a2-3)Gal(b1-4)GlcNAc(b1-3)Gal(b1-4)GlcNAc. Summed up: as §1
Assay [8] has as its target Neu5Ac(a2-3)Gal(b1-4)GlcNAc(b1-3)Gal(b1-4)[Fuc(a1-3)]GlcNAc. Summed up:
as §1

The target in a further assay is Neu5Ac(b1-6)GalNAc. Summed up: as §1
Assay [9] addresses Fuc(a1-2)Gal6S(b1-4)Glc6S. Summed up: as §1
The target of assay [10] is Fuc(a1-3)[Gal(b1-4)]GlcNAc. An outline of the steps: as §1
Assay [11] concerns the target Gal(a1-3)Gal(b1-3)[Fuc(a1-4)]GlcNAc(b1-2)Man(a1-3)[Gal(a1-3)Gal(b1-3)[Fuc(a1-4)]GlcNAc(b1-2)Man(a1-6)]Man(b1-4)GlcNAc(b1-4)GlcNAc. An outline of the steps: as §1
For assay [12], the target named is Gal(a1-3)Gal(b1-4)[Fuc(a1-3)]GlcNAc(b1-2)Man(a1-3)[Gal(a1-3)Gal(b1-4)[Fuc(a1-3)]GlcNAc(b1-2)Man(a1-6)]Man(b1-4)GlcNAc(b1-4)GlcNAc. Summed up: as §1
Assay [13] concerns the target Gal(b1-3)GlcNAc(a1-6)Gal(b1-4)GlcNAc. An outline of the steps: as §1
Assay [14] addresses Gal(b1-3)[Fuc(a1-4)]GlcNAc(b1-3)Gal(b1-3)[Fuc(a1-4)]GlcNAc. An outline of the steps: as §1
Assay [15] concerns the target Gal(b1-4)GalNAc(b1-3)[Fuc(a1-2)]Gal(b1-4)GlcNAc. Summed up: as §1
In a further assay the target is Gal(b1-4)GlcNAc. Summed up: as §1
In assay [16] the target is Gal(b1-4)GlcNAc(b1-2)Man(a1-3)Man(b1-4)GlcNAc(b1-4)GlcNAc. Summed up:
as §1

Assay [17] has as its target Gal(b1-4)GlcNAc(b1-2)[Gal(b1-4)GlcNAc(b1-4)]Man(a1-3)[Gal(b1-4)GlcNAc(b1-2)Man(a1-6)]Man(b1-4)GlcNAc(b1-4)GlcNAc. Summed up: as §1
The next assay concerns the target GlcA(b1-3)GlcNAc. An outline of the steps: as §1
Assay [18] concerns the target GlcNAc(a1-4)Gal(b1-4)GlcNAc(b1-3)Gal(b1-4)[Fuc(a1-3)]GlcNAc(b1-3)Gal(b1-4)[Fuc(a1-3)]GlcNAc. Summed up: as §1
For assay [19], the target named is Man(a1-2)Man(a1-2)Man(a1-3)Man. Summed up: as §1
Assay [20] deals with Man(a1-2)Man(a1-6)[Man(a1-3)]Man(a1-6)[Man(a1-2)Man(a1-2)Man(a1-3)]Man(b1-4)GlcNAc(b1-4)GlcNAc. An outline of the steps:
as §1

Assay [21] deals with Man(a1-3)[Man(a1-6)]Man(a1-6)[Man(a1-3)]Man(b1-4)GlcNAc(b1-4)GlcNAc. An outline of the steps: as §1
In assay [22] the target is Neu5Ac(a2-3)Gal(b1-4)[Fuc(a1-3)]GlcNAc(b1-3)GalNAc. An outline of the steps: as §1
Assay [23] deals with Neu5Ac(a2-3)Gal6S(b1-4)GlcNAc. An outline of the steps:
as §1

Assay [24] has as its target Neu5Ac(a2-3)Gal6S(b1-4)[Fuc(a1-3)]GlcNAc. Summed up: as §1
The target in assay [25] is Neu5Ac(a2-3)[GalNAc(b1-4)]Gal(b1-4)Glc. An outline of the steps:
as §1

The next assay addresses Neu5Ac(a2-6)Gal. Summed up:
as §1

Assay [26] deals with Neu5Ac(a2-6)Gal(b1-4)GlcNAc(b1-3)Gal(b1-4)GlcNAc. Summed up:
as §1

The target of assay [27] is Neu5Ac(a2-6)Gal(b1-4)GlcNAc(b1-3)Gal(b1-4)[Fuc(a1-3)]GlcNAc(b1-3)Gal(b1-4)[Fuc(a1-3)]GlcNAc. Summed up:
as §1

For assay [28], the target named is Neu5Ac(a2-6)GlcNAc(b1-4)GlcNAc. An outline of the steps: as §1
Assay [29] concerns the target Neu5Ac(a2-8)Neu5Ac(a2-3)Gal(b1-4)Glc. An outline of the steps:
as §1

The target in assay [30] is Neu5Ac9Ac(a2-3)Gal(b1-4)GlcNAc. Summed up:
as §1

Another assay addresses Fuc(a1-2)GlcNAc. An outline of the steps: as §1
For assay [31], the target named is Fuc(a1-2)[GalNAc(a1-3)]Gal(b1-4)Glc. An outline of the steps: as §1
Assay [32] deals with Gal(a1-3)[Gal(a1-4)]Gal(b1-4)GlcNAc. An outline of the steps:
as §1

Assay [33] concerns the target Gal(b1-3)[Neu5Ac(b2-6)]GalNAc. Summed up:
as §1

The target in assay [34] is Gal(b1-4)GlcNAc(b1-2)Man(a1-3)[Gal(b1-4)GlcNAc(b1-2)Man(a1-6)]Man(b1-4)GlcNAc(b1-4)GlcNAc. An outline of the steps:
as §1

In assay [35] the target is Gal(b1-4)GlcNAc(b1-3)Gal(b1-4)GlcNAc(b1-3)Gal(b1-4)GlcNAc. Summed up:
as §1

Assay [36] addresses Gal(b1-4)GlcNAc(b1-3)GalNAc. An outline of the steps:
as §1

In assay [37] the target is Gal(b1-4)GlcNAc(b1-3)[Gal(b1-4)GlcNAc(b1-6)]GalNAc. An outline of the steps: as §1
Assay [38] addresses Gal(b1-4)GlcNAc(b1-6)[Gal(b1-3)]GalNAc. An outline of the steps: as §1
In another assay the target is GalNAc(a1-3)GalNAc. Summed up: as §1
Assay [39] deals with GalNAc(b1-3)Gal(a1-4)Gal(b1-4)GlcNAc. An outline of the steps: as §1
A further assay deals with Glc(b1-6)Glc. An outline of the steps: as §1
The target in assay [40] is GlcNAc(b1-3)Gal(b1-4)GlcNAc. Summed up:
as §1

Assay [41] deals with GlcNAc(b1-4)GlcNAc(b1-4)GlcNAc(b1-4)GlcNAc(b1-4)GlcNAc(b1-4)GlcNAc. An outline of the steps:
as §1

In a further assay the target is GlcNAc(b1-6)GalNAc. An outline of the steps:
as §1

Assay [42] deals with Neu5Ac(a2-3)Gal(b1-4)[Fuc(a1-3)]GlcNAc6S. Summed up:
as §1

The next assay concerns the target Neu5Ac(a2-3)GalNAc. An outline of the steps:
as §1

For assay [43], the target named is Neu5Ac(a2-3)GalNAc(b1-4)GlcNAc. Summed up: as §1
Assay [44] addresses Neu5Ac(a2-8)Neu5Ac(a2-8)Neu5Ac(a2-3)[GalNAc(b1-4)]Gal(b1-4)Glc. An outline of the steps:
as §1

In a further assay the target is Neu5Gc(a2-3)Gal(b1-4)Glc. An outline of the steps: as §1
A further assay deals with Neu5Gc(a2-6)GalNAc. Summed up: as §1

B1: F17bG (Escherichia coli), Q47200 (protein)
chain: MTNFYKVFLAVFILVCCNISHAVVSFIGSTENDVGPSQGSYSSTHAMDNLPFVYNTGYNIGYQNANVWRIGGGFCVGLDGKVDLPVVGSLDGQSIYGLTEEVGLLIWMGDTNYSRGTAMSGNSWENVFSGWCVGNYLSTQGLSVHVRPVILKRNSSAQYSVQKTSIGSIRMRPYNGSSAGSVQTTVNFSLNPFTLNDTVTSCRLLTPSAVNVSLAAISAGQLPSSGDEVVAGTTSLKLQCDAGVTVWATLTDATTPSNRSDILTLTGASTATGVGLRIYKNTDSTPLKFGPDSPVKGNENQWQLSTGTETSPSVRLYVKYVNTGEGINPGTVNGISTFTFSYQ
With B1, the “glycan array binding signal (z-score)” value with Fuc(a1-2)[Gal(a1-3)]Gal was -0.551; in [1], -0.657; in assay [2], -0.567; in assay [3], -0.507; with Gal(a1-3)Gal(b1-4)Glc it was -0.565; with Gal(a1-4)Gal(b1-4)GlcNAc it was -0.527. For the same molecule, the “glycan array binding signal (z-score)” value in assay [4] is -0.578; in assay [5], 1.08; with GalNAc(b1-3)GalNAc, 4.47; in the assay with GalNAc(b1-4)GlcNAc it was -0.391; in the assay with GlcNAc(b1-3)Gal, 4.21; with GlcNAc(b1-3)GalNAc, 3.86. Moreover, the “glycan array binding signal (z-score)” value in assay [6] is 5.83; with Neu5Ac(a2-3)Gal(b1-4)Glc it was -0.498; in assay [7] it was 0.462; in assay [8], 0.05; with Neu5Ac(b1-6)GalNAc, -0.298.

B2: PEB4 (Campylobacter jejuni), A1VYV6 (protein)
chain: MKKFSLVAAALIAGVALNVNAATVATVNGKSISDAEVSEFFAPMLRGQDFKTLPDNQKKALIQQYIMQDLILQDAKKQNLEKDPLYTKELDRAKDAILVNVYQEKILNTIKIDAAKVKAFYDQNKDKYVKPARVQAKHILVATEKEAKDIINELKGLKGKELDAKFSELAKEKSIDPGSKNQGGELGWFDQSTMVKPFTDAAFALKNGTITTTPVKTNFGYHVILKENSQAKGQIKFDEVKQGIENGLKFEEFKKVINQKGQDLLNSAKVEYK
Turning to B2, the “glycan array binding signal (z-score)” value in assay [9] was 0.571; with Fuc(a1-2)[Gal(a1-3)]Gal it was -0.517; in [10] it was -0.387; in [11], 3.83; in assay [12], 2.12; in assay [13], 2.54. Besides, the “glycan array binding signal (z-score)” value in [14] was 2.99; in [15], -0.25; in the assay with Gal(b1-4)GlcNAc, -0.852; in assay [16] it was -0.258; in assay [17] it was 2.58; with GlcA(b1-3)GlcNAc it was 0.752. Also, the “glycan array binding signal (z-score)” value is 4.35 in assay [18]; 2.37 in assay [19]; 0.969 in [20]; -0.553 in [21]; 5.24 in assay [22]; 1.6 in assay [23]. For the same molecule, the “glycan array binding signal (z-score)” value was 2.8 in assay [24]; -1.19 in [25]; 0.075 in the assay with Neu5Ac(a2-6)Gal; -0.672 in assay [26]; -0.544 in [27]; -0.701 in [28]. For the same molecule, the “glycan array binding signal (z-score)” value is -0.705 in assay [29] and -1.05 in assay [30].

B3: RSVL (Crotalus atrox), P21963 (protein)
chain: NNCPLDWLPMNGLCYKIFNQLKTWEDAEMFCRKYKPGCHLASFHRYGESLEIAEYISDYHKGQENVWIGLRDKKKDFSWEWTDRSCTDYLTWDKNQPDHYQNKEFCVELVSLTGYRLWNDQVCESKDAFLCQCKF
As for B3, the “glycan array binding signal (z-score)” value with Fuc(a1-2)GlcNAc was -0.364; in assay [31] it was 1.84; in [32] it was 5.83; in assay [33] it was 0.952; with Gal(b1-4)GlcNAc, 0.686; in assay [34], 1.49. The “glycan array binding signal (z-score)” value was -0.23 in assay [35]; -0.171 in assay [36]; 5.41 in assay [37]; 5.05 in [38]; 4.76 with GalNAc(a1-3)GalNAc; 0.559 in [39]. Besides, the “glycan array binding signal (z-score)” value is -0.364 in the assay with Glc(b1-6)Glc; -0.369 in assay [40]; -0.369 in assay [41]; 1.02 in the assay with GlcNAc(b1-6)GalNAc; -0.367 in assay [19]; -0.365 in [7]. The “glycan array binding signal (z-score)” value in [42] is -0.345; with Neu5Ac(a2-3)GalNAc, -0.367; in assay [43], -0.342; in assay [44] it was -0.362; with Neu5Gc(a2-3)Gal(b1-4)Glc, -0.365; with Neu5Gc(a2-6)GalNAc, -0.366.
